One assay addresses ASF1A. Nature of the assay: pooled miR-30 sensor sort-seq; sequence = guide strand. The following applies: shRNA.
For the sequence TTACATAATAGCCAACTCTAAT, the sensor-assay potency score (higher = more potent) was -1.16.

The sequence TCGAAGGTGATCTCGAACTGGA displayed a sensor-assay potency score (higher = more potent) of -0.487.

TTGGATTACTGCTCTCTGCATC: the sensor-assay potency score (higher = more potent) is -0.437.

As for TGAAATACAAACATATGCCTTC, the sensor-assay potency score (higher = more potent) is 0.343.

On to TAATAAATTCTTGTCCTCGATA, for which the sensor-assay potency score (higher = more potent) is -1.01.

Turning to TAACATGACATTTAGTGAGTTT, the sensor-assay potency score (higher = more potent) was -0.448.

TTGAAGCTTAGAAAAGTCTGGT registered a sensor-assay potency score (higher = more potent) of -0.243.

In turn, TAATTTTCCATTCCAAGTCTTC showed a sensor-assay potency score (higher = more potent) of -0.557.

In the case of TTAGATGCCAAAATATTCCTTT, the sensor-assay potency score (higher = more potent) came out at 0.414.

TTTGAAGCTTAGAAAAGTCTGG gave a sensor-assay potency score (higher = more potent) of 0.13.

Turning to TAAAACAGAGTCTAAAACTTGA, the sensor-assay potency score (higher = more potent) was -0.0289.

Take TCTAACATGACATTTAGTGAGT: the sensor-assay potency score (higher = more potent) stood at 0.228.

A further assay has as its target ASNSD1. The assay is described as above. The following applies: shRNA.
As to TAAGATTATATAGTAAGTCCTC, the sensor-assay potency score (higher = more potent) is -0.501.

In the case of TTTCTTGACTGCTACACTCAGG, the sensor-assay potency score (higher = more potent) was -0.64.

TTTTTCACCAATTCCTCGGGGT had a sensor-assay potency score (higher = more potent) of 0.495.

The sequence ATTCTCTTCAGCTTCAACCTTT registered a sensor-assay potency score (higher = more potent) of 0.221.

On to TAACTCTGTCATCACGACCAAG, for which the sensor-assay potency score (higher = more potent) is -0.98.

The sequence TAAATCTTGACTGAAATGCTCA displayed a sensor-assay potency score (higher = more potent) of -0.203.

On to TTCCATAGAAACACATTGCCTC, for which the sensor-assay potency score (higher = more potent) was 0.13.

With TATTAGGACTGTCAGCAGCAGC, the sensor-assay potency score (higher = more potent) is -1.12.

In turn, TTCTAGAAGAAATTCGACCCAG had a sensor-assay potency score (higher = more potent) of -0.284.

Turning to TTCTTCAATAATATTCTCCCTA, the sensor-assay potency score (higher = more potent) was 0.32.
Also: reference of the scale not given here.
